This is an account of results in PubChem BioAssay (NCI).

Each structure is given as a SMILES string. Where “and” joins values, the source holds several entries; their conditions need not be identical. Equal values may be shown once. The panel holds about 83,000 compounds, 20% with a hit somewhere; the sample as a whole holds those more often.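 For each line, cells grew in 96-well plates with the test compound present at a single concentration for 48 hours.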 Calls of active or inactive are those of the source. The calls were made as follows: active = growth percent below 10; inactive = the rest.

Holding throughout (assay): NCI-60 one-dose screen, 48 h (100 = growth as untreated, 0 = no growth, -100 = all killed)
Common to all, as to details: 10 µM unless noted

Experiment [1] has as its system SR leukemia.
The test system of experiment [2] is OVCAR-8 ovarian.
Experiment [3] deals with OVCAR-4 ovarian.
Experiment [4] has as its system SK-OV-3 ovarian.
Experiment [5] concerns IGROV1 ovarian.
Experiment [6] deals with OVCAR-3 ovarian.
In experiment [7] the test system is HS 578T breast.
In experiment [8] the test system is NCI/ADR-RES ovarian.
Experiment [9] has as its system OVCAR-5 ovarian.
For experiment [10], the system named is RPMI-8226 leukemia.

On to `O=C(/C=C/c1cccs1)Nc1ncc(Cc2ccc(Cl)c(Cl)c2)s1`, for which the growth in experiment [1] is 32.7% (inactive); in experiment [2] it was 72.7% (inactive); in experiment [3] it was 66.6% (inactive); in experiment [4], 68.8% (inactive); in experiment [5], 64.1% (inactive); in experiment [6], 40.4% (inactive). Besides, the growth is 62.4% (inactive) in experiment [7] and 60.3% (inactive) in [8].
Regarding `CN1CCN(c2ccc(Nc3ncc(C(N)=O)c(NCCCNC(=O)C4CCC4)n3)cc2)CC1`, the growth is 30.1% (inactive) in experiment [1]; 71.6% (inactive) in experiment [2]; 73.1% (inactive) in experiment [3]; 37.8% (inactive) in experiment [4]; 85.7% (inactive) in experiment [5]; 13.3% (inactive) in experiment [6]. The growth in [7] is 67.2% (inactive); in experiment [8], 105% (inactive).
For `COc1cc(Cl)cc(-c2nn(C(=O)NS(=O)(=O)c3ccc(Cl)cc3)cc2-c2ccncc2)c1`, the growth in experiment [1] was 80.5% (inactive); in experiment [2], 27.5% (inactive); in experiment [3] it was 16.5% (inactive); in experiment [4], 84.7% (inactive); in experiment [5], 82.6% (inactive); in experiment [6] it was 98.3% (inactive). The results for the growth in experiment [7] and in [8] were 73.3% (inactive) and 84.1% (inactive), respectively.
Take `Cc1ccc(-c2nc(C#N)c(S(=O)(=O)N(C)C)o2)cc1`: the growth in [1] is -10.1% (active); in experiment [2], 80.3% (inactive); in experiment [9] it was 97.7% (inactive); in [3], 108% (inactive); in [4] it was 102% (inactive); in experiment [5], 80.5% (inactive). Besides, the growth in experiment [6] was 77% (inactive); in experiment [7], 105% (inactive); in experiment [8], 105% (inactive).
Consider `C=C(C)[C@@H]1CC[C@]2(C(=O)N3CCN(C)CC3)CC[C@]3(C)[C@H](CC[C@@H]4[C@@]5(C)CC(CCCNC(C)=O)(CCCNC(C)=O)[C@H](OC(C)=O)C(C)(C)[C@@H]5CC[C@]43C)[C@@H]12`, for which the growth in experiment [1] was 76.2% (inactive); in experiment [2], 106% (inactive); in experiment [9] it was 102% (inactive); in experiment [3] it was 111% (inactive); in experiment [4] it was 102% (inactive); in experiment [5] it was 102% (inactive). In addition, the growth was 104% (inactive) in experiment [6], 96.6% (inactive) in experiment [7] and 98.7% (inactive) in [8].
For the compound `OCCN1CCN(c2cc(-c3cccc(OC(F)(F)F)c3)nc3ccc(N4CCCC4)cc23)CC1`, the growth was 3.39% (active) in experiment [1]; 54.3% (inactive) in experiment [2]; 69.4% (inactive) in experiment [9]; 54.9% (inactive) in experiment [3]; 74.5% (inactive) in experiment [4]; 36.9% (inactive) in experiment [5]. The results for the growth in experiment [6] and in experiment [8] were 46.7% (inactive) and 48.5% (inactive), respectively.
Regarding `O=C1Nc2ccccc2/C1=C/c1cccn1CCCCCn1c2ccccc2c(=O)c2ccccc21`, the growth in [1] was 76.1% (inactive); in experiment [2], 45.6% (inactive); in experiment [9], 82.6% (inactive); in experiment [3], 57.1% (inactive); in [4], 90.4% (inactive); in [5] it was 73% (inactive). Also, the growth in experiment [6] was 70.9% (inactive); in [7], 90.5% (inactive); in experiment [8] it was 60.9% (inactive).
Consider `OCCN1CCN(CC/C=C2\c3ccccc3Sc3ccc(Cl)cc32)CC1`, for which the growth is -35.8% (active) and -38.4% (active) in experiment [10]; 79.4% (inactive) and 86.4% (inactive) in [2]; 41.8% (inactive) and 63.4% (inactive) in [9]; 71.9% (inactive) and 128% (inactive) in experiment [3]; 77.8% (inactive) and 77.2% (inactive) in experiment [4]; 26.3% (inactive) in experiment [5]. Moreover, the growth in [6] is 42.4% (inactive) and 37.7% (inactive); in [7], 1.43% (active) and 32.3% (inactive); in experiment [8] it was 58.2% (inactive) and 76.6% (inactive).
For the compound `COC(=O)c1nc(-c2ccc(C)cc2)oc1Sc1ccc(C)cc1`, the growth is 76.1% (inactive) in experiment [1]; 98.5% (inactive) in [2]; 97.8% (inactive) in experiment [9]; 101% (inactive) in [3]; 92.1% (inactive) in experiment [4]; 110% (inactive) in [5]. In addition, the growth in [6], in experiment [7] and in experiment [8] was 108% (inactive) each time.
Take `COc1ccc(CN2CCc3c(Cl)nc(N)nc3C2=O)c(OC)c1`: the growth was 3.87% [100 µM] (active) in experiment [1]; 1.04% [100 µM] (active) in experiment [2]; 15.2% [100 µM] (inactive) in experiment [3]; 8.93% [100 µM] (active) in experiment [4]; -37.3% [100 µM] (active) in [5]; -22.4% [100 µM] (active) in experiment [6]. Further, the values for the growth in experiment [7] and in experiment [8] were 49.9% [100 µM] (inactive) and 4.29% [100 µM] (active), respectively.
As to `CC1=C2[C@@H](CC1)[C@]1(C)O[C@@](C(C)C)(C[C@H]1OC(=O)CO)[C@H]2OC(=O)C1CC1c1ccccc1` (some centres undefined), the growth in experiment [1] was 82% (inactive); in [2] it was 65.6% (inactive); in experiment [3], 102% (inactive); in [4] it was 108% (inactive); in experiment [5], 87.5% (inactive); in [6], 96.5% (inactive). Further, the growth in experiment [7] is -2.94% (active); in experiment [8], 69% (inactive).
For `COc1nc2ccc(C)cc2cc1/C=[N+](\[O-])c1ccccc1`, the growth in experiment [1] is 39.9% (inactive); in experiment [2] it was 95.3% (inactive); in [9] it was 92.6% (inactive); in [3] it was 83.7% (inactive); in [4] it was 79.9% (inactive); in experiment [5] it was 75.2% (inactive). Further, the growth was 96.6% (inactive) in experiment [6], 91% (inactive) in experiment [7] and 81.1% (inactive) in experiment [8].
As to `COc1cc(-c2nn(-c3cccc(NC(=O)CCN4CCN(C)CC4)c3)cc2-c2ccncc2)ccc1Cl`, the growth in experiment [1] is -43.5% (active); in [2], 35.1% (inactive); in [9], 67.9% (inactive); in experiment [3] it was 59.7% (inactive); in experiment [4], 23.1% (inactive); in experiment [5], 49.7% (inactive). The growth in experiment [6] is 2.81% (active); in [7], -0.227% (active); in experiment [8], 39.9% (inactive).
Regarding `C=C1C(=O)O[C@H]2[C@H]1CC/C(CNS(=O)(=O)c1ccc3ccccc3c1)=C\CC[C@@]1(C)O[C@@H]21`, the growth in [1] is -12.4% (active); in experiment [2], -17.2% (active); in experiment [3] it was 24.2% (inactive); in [4] it was 84.6% (inactive); in [5], 37.1% (inactive); in experiment [6], -39.6% (active). Further, the growth was 67% (inactive) in [7] and 65.2% (inactive) in [8].
